High-throughput results from PubChem.
aSyn rescue: rescues yeast growth from alpha-synuclein toxicity | actives 0.14% (n = 370,000) | Potency, µM (titrated, usually from 46.1 µM), without a hit: top-dose growth rescue (activation), hits mostly activators | Yeast expressing alpha-synuclein, growth rescue, BacTiter-Glo, 24 h; further: % of control where 0% means no effect; nearly all actives have a fitted effect of over 65% in size
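Rescue of yeast growth: cells expressing toxic alpha-synuclein, induced in galactose at OD600 0.02, incubated with compound 24 h at 30 C. ATP luminescence quantified growth; inhibitors of toxicity appear as activators.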
FUS yeast rescue: FUS proteinopathy suppression in yeast. S. cerevisiae FUS-expressing, growth rescue, OD600, 24 h. Potency, µM (titrated, usually from 76.6 µM), hits mostly activators. actives 0.24% (n = 390,000);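 further: plate controls were DMSO vehicle for no effect and reference control for full effect; nearly all actives have a fitted effect of over 55% in size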
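Read-out: OD at 600 nm after 24hr at 30C, reporting rescue of FUS-induced yeast toxicity. Cells at OD 0.005 in galactose (2%) minimal medium; compounds tested in a dilution series; CP55940 titration from 92uM final as control.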
MmCpn inh: inhibitors of Methanococcus maripaludis chaperonin TRiC (MmCpn). purified Mm-Cpn ATPase, ADP Transcreener TR-FRET. actives 0.031% (n = 330,000). Potency, µM (highest dose often 76.9 µM), inactives show at the highest dose activity, negative = inhibition, hits mostly inhibitors; further: on the % scale 0 is the no-effect control and ±100 the full control effect; nearly all actives have a fitted effect of over 80% in size
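Compound-treated chaperonin, 25 nM final, turns over 10 uM ATP at 37°C for 30 min following a 10 min preincubation; ADP generated competes with ADP-d2 for Eu-cryptate antibody, lowering FRET.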
ClpP mod: qHTS Assay for Activators of ClpP | purified B. subtilis ClpP, FRET peptide cleavage, 20 min | ATP-dependent Clp protease proteolytic subunit (Bacillus subtilis (strain 168)), P80244 | Potency, µM (titrated, usually from 57.5 µM), for inactives: at the top dose activity change, negative = active | actives 1.9% (n = 340,000); active means well fitted falling curve with a large enough effect; inconclusive means small, poorly fitted or top-dose-only effect; inactive means no such curve, though single readings can be large or run the other way; further: the source files actives as falling curves though it sought activators and does not explain the sign; nearly all actives have a fitted effect of over 65% in size
Target sequence (P80244 whole entry, looked up): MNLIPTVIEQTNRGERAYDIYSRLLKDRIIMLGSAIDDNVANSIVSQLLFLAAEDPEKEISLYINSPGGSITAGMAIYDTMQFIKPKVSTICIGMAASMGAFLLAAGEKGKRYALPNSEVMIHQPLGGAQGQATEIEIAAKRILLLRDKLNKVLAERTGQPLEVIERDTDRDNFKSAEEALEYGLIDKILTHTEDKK
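Buffer: 100 mM Tris/HCl pH8, 100 mM KCl, 0.05% low protease BSA, 2.5% glycerol, 0.01% Tween-20. ClpP 10 microg/mL final; 20 min RT; delta FRET normalized to ADEP and DMSO controls.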
TDP43 rescue: inhibitors of TDP-43 toxicity in yeast; TDP-43 expressing yeast growth rescue, BacTiter-Glo, 24 h; Potency, µM (doses to about 46.1 µM), without a hit: at the highest dose growth rescue (activation), actives largely listed as activators; actives 1.8% (n = 410,000); AID 652104; further: % of control where 0% means no effect; nearly all actives have a fitted effect of over 50% in size
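Yeast cells expressing TDP-43 under galactose induction are exposed to compounds for 24 hr at 30 deg C. BacTiter-Glo luminescence measures growth, so protective compounds score as activators.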
Abeta rescue: restores growth of yeast expressing A-beta42 peptide. Potency, µM (top dose mostly 46.1 µM), actives largely listed as activators. yeast expressing A-beta42, growth rescue, OD600, 48 h; response scale: 0% DMSO, 100% iron-clioquinol control. actives 0.063% (n = 410,000); further: nearly all actives have a fitted effect of over 55% in size
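Yeast growth medium received pinned compounds, then yeast cells expressing toxic A-beta were added; plates incubated at 30 C for 48 hr. Growth read as absorbance at 600 nm, normalized to DMSO and equimolar FeCl3 plus clioquinol controls.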
An asterisk follows results filed as active; i = inactive; ? = inconclusive; . = not tested or not shown; [ ] = another dose, or the depositor's remark. An excerpt weighted towards active compounds, which were near 3.6% of everything screened. Unless noted, the call rests on the fitted dose curve; in most records, active means well fitted curve in the direction sought with a large enough effect; inconclusive means small, poorly fitted or top-dose-only effect, or another doubt; inactive means no such curve, though single readings can be large; an effect the other way counts as inactive or inconclusive. Potency means the concentration at half of the fitted maximal effect.

SMILES	aSyn rescue	FUS yeast rescue	MmCpn inh	ClpP mod	TDP43 rescue	Abeta rescue
CCN1CCN(CCC(=O)Nc2ccccc2OC)CC1	18.4%	i	2.2%	-1.7%	-24.5%	i
CCOC(=O)[C@]12CCCC=C1N(CCCOC)C(=O)[C@@H]2CC(=O)N1CCCCC1	.	i	.	.	.	.
Cc1ccoc1C(=O)NCc1occc1C(=O)O	-3.7%	i	-1.6%	-1.2%	5.4%	i
O=C(NCc1ccc(Cl)cc1)c1ccc2c(c1)N(Cc1ccccc1F)C(=O)c1ccccc1S2=O (stereo not given)	.	28.2µM*	.	-0.9%	0.4%	i
Cc1ccc(CN(C)C(=O)c2cccc(S(=O)(=O)N3CCc4ccccc4C3)c2)o1	1.6%[1.84 µM]	i	-1.5%	-0.5%	35.5µM*	i
COCCCNc1nc2ccccc2nc1NS(=O)(=O)c1ccccc1	-0.6%	i	-0.9%	.	18.9%	i
COc1ccc(CCCNC(=O)C2Cc3c(-c4ccccc4)ccnc3O2)cc1 (stereo not given)	15.5%	i	.	-12.5%	31.6µM*	i
CCOC(=O)c1[nH]c2ccccc2c1NC(=O)c1ccc(OC)c(OC)c1	.	i	.	5.9%	2.6%	i
CCc1ccccc1NC(=S)N1CCN(c2cccc(OC)c2)CC1	-8.1%	i	-1.0%	10µM*	?	i
COc1ccc(/C=C2/C(=O)N(CC3CCCO3)C(=S)N2C)c(OC)c1 (stereo not given)	0.6%	i	-0.2%	-6.6%	-17.6%	i
O=C(COC(=O)Cc1ccccc1F)Nc1ccc(SC(F)F)cc1	1.7%	i	2.9%	-0.6%	10µM*	i
Cc1ccc(C)c(CN2C(=O)c3ccccc3Sc3ccc(C(=O)NCc4ccco4)cc32)c1	.	i	.	-2.7%	-2.1%	i
Fc1cccc(NC(=S)N2CCc3ccccc32)c1	1.4%	i	-1.5%	1.6%	14.1µM*	?
CCn1c2ccccc2c2cc(/C(C)=N/O)ccc21	?	.	0.1%	-10.3%	35.5µM*	i
Cc1cccc(C(=O)NCc2ccc(S(N)(=O)=O)cc2)c1[N+](=O)[O-]	-0.3%	.	-7.4%	28.2µM*	-14.2%	i
CCOc1cc(C(=S)N2CCOCC2)ccc1OC(=O)/C=C/c1ccc(OC)c(OC)c1	0.2%	.	1.8%	25.1µM*	-2.7%	i
Cn1cc(C(=O)CCl)c2ccccc21	-22.5%	i	0.8%	0.9%	15.8µM*	i
COc1cc(/C=C/C(=O)OCC(=O)Nc2nnc(-c3ccccc3)o2)cc(OC)c1OC	-1.5%	i	-11.5%	17.8µM*	?	i
O=C(CS(=O)(=O)c1nc(-c2ccc(Cl)cc2)cn1-c1ccccc1)Nc1cccc(Cl)c1	.	?	.	-4.8%	?	i
O=C(Cn1nc(N2CCN(c3ccccc3)CC2)ccc1=O)NCc1cccc(Cl)c1	.	i	.	-1.1%	0.0%	i
COC(=O)C1=C2SC(C)C(=O)N2C(N)=C(C#N)C1c1ccc(OC)c(OC)c1 (stereo not given)	7.7%	i	0.9%	-2.5%	19.2%	i
O=C(Cc1ccccc1F)Nc1nc(-c2cccs2)cs1	-10.4%	i	-3.4%	-2.9%	12.6µM*	i
O=S(=O)(c1ccc2c(c1)OCCO2)N1CCN(c2ncnc3sccc23)CC1	9.8%	i	-5.0%	.	22.0%	i
Cc1ccc(-c2cc(C(F)(F)F)c(C#N)c(SCCC#N)n2)o1	-0.5%	i	-1.1%	4.47µM*	0.7%	i
CCC(C)NC(=O)Cn1ncc2c([nH]c3ccc(C)cc32)c1=O (stereo not given)	.	i	.	-2.9%	10.1%	i
C=CC[n+]1cccc2cccc(O)c21	.	.	.	0.4%	.	.
c1ccc2c(c1)OCC(c1nn3c(Cn4nnc5ccccc54)nnc3s1)O2 (stereo not given)	-2.8%	31.6µM*	-1.2%	-2.2%	-3.3%	i
CCN1CCN(CCCNC(=O)Cn2c(-c3cccs3)cc3cc(F)ccc32)CC1	.	i	.	17.8µM*	4.5%	i
